Experiments:
[1] = molecular target: T1, Dual specificity mitogen-activated protein kinase kinase 6 (Homo sapiens) (UniProt P52564); conditions: at 1 µM
T1 sequence (whole entry): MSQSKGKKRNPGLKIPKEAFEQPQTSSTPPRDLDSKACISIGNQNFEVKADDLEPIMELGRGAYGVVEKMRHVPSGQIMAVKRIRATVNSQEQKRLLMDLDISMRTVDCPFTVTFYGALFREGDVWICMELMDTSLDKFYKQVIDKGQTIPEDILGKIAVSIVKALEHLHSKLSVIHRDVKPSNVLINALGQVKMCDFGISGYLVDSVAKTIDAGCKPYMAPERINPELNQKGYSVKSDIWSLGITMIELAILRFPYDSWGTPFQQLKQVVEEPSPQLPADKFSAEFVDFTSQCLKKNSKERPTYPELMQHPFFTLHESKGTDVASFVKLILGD

[2] = molecular target: T1, Dual specificity mitogen-activated protein kinase kinase 6 (Homo sapiens); conditions: at 10 µM
[3] = molecular target: T2, Dual specificity mitogen-activated protein kinase kinase 7 (Homo sapiens) (UniProt O14733); conditions: at 1 µM
T2 sequence (whole entry): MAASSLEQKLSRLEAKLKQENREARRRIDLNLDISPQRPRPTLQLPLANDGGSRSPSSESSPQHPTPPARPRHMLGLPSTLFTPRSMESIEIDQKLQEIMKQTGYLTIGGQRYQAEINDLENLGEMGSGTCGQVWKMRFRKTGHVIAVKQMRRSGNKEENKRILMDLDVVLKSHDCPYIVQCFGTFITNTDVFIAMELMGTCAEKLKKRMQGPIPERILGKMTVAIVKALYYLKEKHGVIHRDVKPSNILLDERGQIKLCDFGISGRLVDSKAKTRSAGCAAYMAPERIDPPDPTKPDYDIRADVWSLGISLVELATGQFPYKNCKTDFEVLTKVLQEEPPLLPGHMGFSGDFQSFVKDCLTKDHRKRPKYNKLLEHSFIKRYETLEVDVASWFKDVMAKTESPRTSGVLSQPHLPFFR

[4] = molecular target: T2, Dual specificity mitogen-activated protein kinase kinase 7 (Homo sapiens); conditions: at 10 µM
[5] = molecular target: Myosin light chain kinase, smooth muscle (Homo sapiens) (UniProt Q15746); conditions: at 1 µM
[6] = molecular target: Myosin light chain kinase, smooth muscle (Homo sapiens) (UniProt Q15746); conditions: at 10 µM
[7] = molecular target: Mitogen-activated protein kinase kinase kinase 9 (Homo sapiens) (UniProt P80192); conditions: at 1 µM
[8] = molecular target: Mitogen-activated protein kinase kinase kinase 9 (Homo sapiens) (UniProt P80192); conditions: at 10 µM
[9] = molecular target: Serine/threonine-protein kinase MRCK alpha (Homo sapiens) (UniProt Q5VT25); conditions: at 1 µM
[10] = molecular target: Serine/threonine-protein kinase MRCK alpha (Homo sapiens) (UniProt Q5VT25); conditions: at 10 µM
[11] = molecular target: Serine/threonine-protein kinase MRCK beta (Homo sapiens) (UniProt Q9Y5S2); conditions: at 1 µM
[12] = molecular target: Serine/threonine-protein kinase MRCK beta (Homo sapiens) (UniProt Q9Y5S2); conditions: at 10 µM
[13] = molecular target: Ribosomal protein S6 kinase alpha-5 (Homo sapiens) (UniProt O75582); conditions: at 1 µM
[14] = molecular target: Ribosomal protein S6 kinase alpha-5 (Homo sapiens) (UniProt O75582); conditions: at 10 µM
[15] = molecular target: Ribosomal protein S6 kinase alpha-4 (Homo sapiens) (UniProt O75676); conditions: at 1 µM
[16] = molecular target: Ribosomal protein S6 kinase alpha-4 (Homo sapiens) (UniProt O75676); conditions: at 10 µM
[17] = molecular target: SRSF protein kinase 3 (Homo sapiens) (UniProt Q9UPE1); conditions: at 1 µM
[18] = molecular target: SRSF protein kinase 3 (Homo sapiens) (UniProt Q9UPE1); conditions: at 10 µM
[19] = molecular target: T3, Serine/threonine-protein kinase 4 (Homo sapiens) (UniProt Q13043); conditions: at 1 µM
T3 sequence (whole entry): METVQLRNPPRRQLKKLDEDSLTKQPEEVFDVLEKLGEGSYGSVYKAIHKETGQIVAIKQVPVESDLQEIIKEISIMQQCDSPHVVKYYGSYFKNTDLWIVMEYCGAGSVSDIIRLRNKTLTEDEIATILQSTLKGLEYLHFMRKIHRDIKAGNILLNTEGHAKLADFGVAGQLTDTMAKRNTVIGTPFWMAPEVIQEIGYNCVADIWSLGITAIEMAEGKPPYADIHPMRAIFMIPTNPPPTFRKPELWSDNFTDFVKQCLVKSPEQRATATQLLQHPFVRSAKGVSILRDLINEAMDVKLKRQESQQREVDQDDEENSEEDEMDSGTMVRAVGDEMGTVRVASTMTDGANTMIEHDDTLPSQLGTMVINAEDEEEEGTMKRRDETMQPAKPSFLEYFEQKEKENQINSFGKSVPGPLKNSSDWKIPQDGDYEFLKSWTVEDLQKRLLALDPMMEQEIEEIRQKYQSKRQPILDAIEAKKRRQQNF

[20] = molecular target: T3, Serine/threonine-protein kinase 4 (Homo sapiens); conditions: at 10 µM

Sequence of Ribosomal protein S6 kinase alpha-4 (Homo sapiens) (O75676 whole entry, looked up): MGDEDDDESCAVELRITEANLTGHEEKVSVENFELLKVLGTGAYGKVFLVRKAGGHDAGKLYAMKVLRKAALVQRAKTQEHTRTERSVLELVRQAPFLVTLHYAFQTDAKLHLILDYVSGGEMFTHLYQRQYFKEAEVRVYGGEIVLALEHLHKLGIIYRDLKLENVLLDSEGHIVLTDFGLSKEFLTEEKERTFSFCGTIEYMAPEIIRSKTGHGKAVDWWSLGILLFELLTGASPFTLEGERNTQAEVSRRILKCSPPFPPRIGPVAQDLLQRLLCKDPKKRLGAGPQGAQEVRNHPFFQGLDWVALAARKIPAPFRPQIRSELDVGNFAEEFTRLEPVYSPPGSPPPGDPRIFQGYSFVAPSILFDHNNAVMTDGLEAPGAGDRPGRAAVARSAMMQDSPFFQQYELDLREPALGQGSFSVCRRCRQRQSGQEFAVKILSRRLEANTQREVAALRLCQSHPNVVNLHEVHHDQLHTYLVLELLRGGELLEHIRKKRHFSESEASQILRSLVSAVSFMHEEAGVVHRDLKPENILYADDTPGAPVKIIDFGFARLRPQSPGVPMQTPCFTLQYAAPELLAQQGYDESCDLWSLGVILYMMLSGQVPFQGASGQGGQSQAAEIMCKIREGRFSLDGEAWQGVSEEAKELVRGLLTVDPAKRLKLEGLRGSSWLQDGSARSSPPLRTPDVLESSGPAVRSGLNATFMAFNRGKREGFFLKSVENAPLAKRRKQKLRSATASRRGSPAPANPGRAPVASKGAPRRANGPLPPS
Sequence of Myosin light chain kinase, smooth muscle (Homo sapiens) (Q15746 whole entry): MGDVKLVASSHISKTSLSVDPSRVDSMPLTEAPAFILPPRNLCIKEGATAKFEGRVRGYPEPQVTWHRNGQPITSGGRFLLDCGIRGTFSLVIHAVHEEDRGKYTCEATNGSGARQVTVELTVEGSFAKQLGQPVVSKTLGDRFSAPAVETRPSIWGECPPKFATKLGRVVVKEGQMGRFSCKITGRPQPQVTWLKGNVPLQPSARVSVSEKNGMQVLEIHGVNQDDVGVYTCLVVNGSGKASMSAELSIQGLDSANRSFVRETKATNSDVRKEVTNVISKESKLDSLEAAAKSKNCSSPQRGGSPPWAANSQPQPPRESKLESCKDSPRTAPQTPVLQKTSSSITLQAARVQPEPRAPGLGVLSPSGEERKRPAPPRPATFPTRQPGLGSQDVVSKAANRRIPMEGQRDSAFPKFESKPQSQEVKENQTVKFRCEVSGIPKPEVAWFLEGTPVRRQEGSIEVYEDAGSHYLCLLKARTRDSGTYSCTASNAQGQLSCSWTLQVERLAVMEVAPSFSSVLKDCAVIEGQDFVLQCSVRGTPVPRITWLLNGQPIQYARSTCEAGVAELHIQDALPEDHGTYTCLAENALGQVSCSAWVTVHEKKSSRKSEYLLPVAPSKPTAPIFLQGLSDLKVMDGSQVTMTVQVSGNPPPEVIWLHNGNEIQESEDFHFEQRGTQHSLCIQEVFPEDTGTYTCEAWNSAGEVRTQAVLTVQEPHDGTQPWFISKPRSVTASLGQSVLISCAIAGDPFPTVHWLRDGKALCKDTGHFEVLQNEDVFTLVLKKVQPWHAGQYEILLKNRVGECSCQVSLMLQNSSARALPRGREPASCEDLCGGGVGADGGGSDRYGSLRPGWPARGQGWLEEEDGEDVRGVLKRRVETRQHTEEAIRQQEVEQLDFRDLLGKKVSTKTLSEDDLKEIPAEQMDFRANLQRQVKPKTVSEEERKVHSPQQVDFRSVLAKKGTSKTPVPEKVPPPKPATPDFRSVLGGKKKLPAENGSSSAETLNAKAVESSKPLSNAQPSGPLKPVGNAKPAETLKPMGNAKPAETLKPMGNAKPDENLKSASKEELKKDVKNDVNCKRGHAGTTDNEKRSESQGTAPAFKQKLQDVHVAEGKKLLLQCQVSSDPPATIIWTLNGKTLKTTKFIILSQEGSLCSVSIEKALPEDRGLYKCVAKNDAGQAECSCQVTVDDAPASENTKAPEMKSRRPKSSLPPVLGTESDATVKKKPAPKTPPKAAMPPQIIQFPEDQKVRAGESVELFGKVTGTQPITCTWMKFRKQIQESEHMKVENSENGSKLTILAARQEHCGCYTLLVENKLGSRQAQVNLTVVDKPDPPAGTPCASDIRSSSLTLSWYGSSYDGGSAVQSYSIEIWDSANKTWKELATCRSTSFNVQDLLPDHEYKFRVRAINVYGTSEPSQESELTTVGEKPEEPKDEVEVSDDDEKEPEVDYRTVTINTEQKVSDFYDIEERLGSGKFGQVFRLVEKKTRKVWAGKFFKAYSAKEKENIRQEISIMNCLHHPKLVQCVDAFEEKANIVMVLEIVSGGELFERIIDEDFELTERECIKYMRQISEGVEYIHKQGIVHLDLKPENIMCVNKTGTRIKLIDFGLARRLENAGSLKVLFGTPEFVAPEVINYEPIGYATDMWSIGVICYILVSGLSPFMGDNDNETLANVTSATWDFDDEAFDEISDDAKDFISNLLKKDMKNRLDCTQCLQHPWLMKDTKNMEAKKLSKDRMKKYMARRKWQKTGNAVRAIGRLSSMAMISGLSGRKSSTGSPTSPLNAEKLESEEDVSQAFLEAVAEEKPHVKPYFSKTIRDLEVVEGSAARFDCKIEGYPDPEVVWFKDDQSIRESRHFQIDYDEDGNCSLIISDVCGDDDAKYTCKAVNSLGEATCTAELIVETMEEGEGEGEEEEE
Sequence of Serine/threonine-protein kinase MRCK alpha (Homo sapiens) (Q5VT25 whole entry): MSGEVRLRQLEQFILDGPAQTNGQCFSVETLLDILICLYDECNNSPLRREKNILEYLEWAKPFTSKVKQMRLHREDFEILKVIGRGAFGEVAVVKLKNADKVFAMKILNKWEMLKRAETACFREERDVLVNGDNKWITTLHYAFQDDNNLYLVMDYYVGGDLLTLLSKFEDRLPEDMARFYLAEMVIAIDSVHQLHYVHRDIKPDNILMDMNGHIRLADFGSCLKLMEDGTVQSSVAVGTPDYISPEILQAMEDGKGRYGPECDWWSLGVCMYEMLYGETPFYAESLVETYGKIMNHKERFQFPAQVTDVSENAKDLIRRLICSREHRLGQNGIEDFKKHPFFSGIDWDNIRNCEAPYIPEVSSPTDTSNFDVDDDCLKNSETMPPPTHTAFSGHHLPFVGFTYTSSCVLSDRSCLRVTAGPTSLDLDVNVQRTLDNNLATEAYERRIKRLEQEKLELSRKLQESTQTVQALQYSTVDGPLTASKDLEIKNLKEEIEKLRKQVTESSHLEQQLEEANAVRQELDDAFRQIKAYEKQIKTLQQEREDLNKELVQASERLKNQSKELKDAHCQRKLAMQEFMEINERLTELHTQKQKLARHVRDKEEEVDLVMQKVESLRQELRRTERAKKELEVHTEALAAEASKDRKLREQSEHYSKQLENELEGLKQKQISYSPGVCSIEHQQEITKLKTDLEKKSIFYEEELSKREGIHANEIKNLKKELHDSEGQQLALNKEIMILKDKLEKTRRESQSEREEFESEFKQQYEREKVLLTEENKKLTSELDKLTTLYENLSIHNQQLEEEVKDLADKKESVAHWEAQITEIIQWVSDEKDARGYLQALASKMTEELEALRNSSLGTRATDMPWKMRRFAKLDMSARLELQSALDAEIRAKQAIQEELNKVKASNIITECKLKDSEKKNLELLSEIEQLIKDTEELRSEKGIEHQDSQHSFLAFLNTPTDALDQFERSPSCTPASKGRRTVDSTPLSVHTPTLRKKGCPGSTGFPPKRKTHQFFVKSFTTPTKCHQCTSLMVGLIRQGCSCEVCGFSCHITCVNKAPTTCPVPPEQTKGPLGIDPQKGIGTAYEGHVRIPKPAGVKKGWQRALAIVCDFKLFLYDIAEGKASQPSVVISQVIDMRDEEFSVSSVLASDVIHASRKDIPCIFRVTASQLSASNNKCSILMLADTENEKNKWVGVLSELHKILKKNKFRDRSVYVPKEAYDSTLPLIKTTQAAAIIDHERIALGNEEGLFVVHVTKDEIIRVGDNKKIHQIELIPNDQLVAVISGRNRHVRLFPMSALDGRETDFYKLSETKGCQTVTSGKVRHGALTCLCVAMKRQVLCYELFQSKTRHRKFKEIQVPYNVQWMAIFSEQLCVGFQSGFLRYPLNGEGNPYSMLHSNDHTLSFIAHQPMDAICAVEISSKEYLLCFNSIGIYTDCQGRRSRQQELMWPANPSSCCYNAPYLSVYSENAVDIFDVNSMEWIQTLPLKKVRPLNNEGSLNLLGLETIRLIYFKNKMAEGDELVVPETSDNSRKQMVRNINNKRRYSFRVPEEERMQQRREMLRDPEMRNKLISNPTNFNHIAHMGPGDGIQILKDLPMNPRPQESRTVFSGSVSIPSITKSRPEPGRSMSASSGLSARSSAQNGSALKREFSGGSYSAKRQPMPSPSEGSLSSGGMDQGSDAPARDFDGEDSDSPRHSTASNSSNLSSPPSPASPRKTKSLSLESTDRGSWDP
Sequence of SRSF protein kinase 3 (Homo sapiens) (Q9UPE1 whole entry): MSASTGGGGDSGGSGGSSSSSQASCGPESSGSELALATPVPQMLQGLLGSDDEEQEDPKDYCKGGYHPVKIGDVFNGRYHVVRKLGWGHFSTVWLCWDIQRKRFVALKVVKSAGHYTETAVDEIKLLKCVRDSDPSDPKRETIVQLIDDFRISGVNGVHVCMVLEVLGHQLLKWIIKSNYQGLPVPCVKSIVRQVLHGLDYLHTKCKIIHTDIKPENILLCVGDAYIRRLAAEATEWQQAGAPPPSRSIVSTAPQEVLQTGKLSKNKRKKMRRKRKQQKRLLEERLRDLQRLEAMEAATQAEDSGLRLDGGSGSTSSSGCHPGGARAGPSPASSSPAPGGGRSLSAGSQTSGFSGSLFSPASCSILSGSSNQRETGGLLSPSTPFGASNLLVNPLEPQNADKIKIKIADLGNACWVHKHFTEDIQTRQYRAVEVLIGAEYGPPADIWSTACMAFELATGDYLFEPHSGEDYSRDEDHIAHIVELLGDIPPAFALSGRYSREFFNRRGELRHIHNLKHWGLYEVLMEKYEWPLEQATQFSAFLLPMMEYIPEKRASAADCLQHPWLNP

Compound	residual activity [1]	residual activity [2]	residual activity [3]	residual activity [4]	residual activity [5]	residual activity [6]	residual activity [7]	residual activity [8]	residual activity [9]	residual activity [10]	residual activity [11]	residual activity [12]	residual activity [13]	residual activity [14]	residual activity [15]	residual activity [16]	residual activity [17]	residual activity [18]	residual activity [19]	residual activity [20]
O=C(CCCc1ccc(-c2ccccc2F)cc1)Nc1ccc(O)cc1	98%	75%	89%	85%	102%	82%	91%	89%	107%	136%	108%	105%	110%	104%	110%	100%	105%	94%	80%	107%
COc1ccc(COc2ccc(Cc3cnc(N)nc3N)cc2OC)cc1	78%	80%	113%	80%									131%	109%			111%	82%		77%
O=C1NC(=O)c2c1c1c3ccccc3[nH]c1n1cncc21	69%	21%	42%	27%	11%	8%	33%	12%	99%	90%	82%	79%	63%	48%	53%	29%	82%	63%	40%	21%
NC(=O)c1ccc(-c2nc(-c3ccc4c(c3)OCCO4)c(-c3ccccn3)[nH]2)cc1	97%	58%	91%	95%			94%	79%			95%	92%	120%	124%					90%	118%
Fc1ccc(-c2nc3n(c2-c2ccncc2)CCS3)cc1	61%	9%	82%	83%							99%	98%			95%	85%				
Nc1nc(Nc2ccc(S(N)(=O)=O)cc2)nn1C(=O)c1c(F)cccc1F			104%		78%	22%	16%	1%									75%	33%	25%	2%
CC(C)N(CCC(=O)c1ccc2ccccc2c1)Cc1ccccc1				38%	81%	83%	86%				82%	77%	126%	123%				85%	87%	84%
Cc1cc(C)c(/C=C2\C(=O)Nc3ccccc32)[nH]1	60%	76%			32%	39%					99%				61%	39%	99%		51%	20%
O=S(=O)(NCCNC/C=C/c1ccc(Br)cc1)c1cccc2cnccc12		69%				63%		74%				66%	19%	3%	9%	2%				
O=C1NC(=O)C(c2c[nH]c3ccccc23)=C1c1c[nH]c2ccccc12			126%	117%	61%	15%	43%	8%					73%	19%	49%	6%		35%	41%	7%
COc1ccc2c(c1)c(C1=C(c3c[nH]c4ccccc34)C(=O)NC1=O)cn2CCCN(C)C	110%			104%	51%	15%	63%	15%	74%	80%	80%	41%	37%	4%	39%	5%		52%	64%	25%
COc1cc2c(cc1OC)-c1n[nH]c(Nc3cccc(F)c3)c1C2			109%	131%	73%	60%			116%	129%		100%					114%	66%	83%	73%
O=C1NC(=O)C(c2cn(CCCn3ccnc3)c3ccccc23)=C1Nc1ccccc1			102%	121%	53%	23%	16%	5%				41%	39%	6%	22%	4%	100%	67%	41%	13%
NC(=O)c1cccc(-c2cc(Nc3ccc(OC(F)(F)F)cc3)ncn2)c1	144%	95%			88%		95%	87%		145%										
Nc1ncnc2[nH]nc(Nc3ccc(F)cc3)c12		74%			100%	78%	60%	12%	117%	106%	95%	106%	117%	97%	92%	74%	98%	76%	72%	
Oc1cccc(-c2nc(N3CCOCC3)c3oc4ncccc4c3n2)c1	91%				71%	72%	90%	99%	97%	91%	91%	85%	130%	90%				92%	97%	97%
O=c1cc(N2CCOCC2)oc2c(-c3ccccc3)cccc12	72%			76%								65%								
